Test [1] in a line: inhibitors of TNFa-induced NFkB p65 translocation, primary screen, imaging, HUVEC, MLSMR starter and 10KST1 sets (AID 438;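 active = inhibition above 20% together with a positive visual image hit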;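 note: compound added about 3h40 before a 20 min TNFalpha stimulation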;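 for inhibition: signal is the nuclear over cytoplasmic p65 intensity ratio per well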). The note with it: HUVEC TNFa-induced p65 nuclear translocation; cell count: measured here: nuclei count (cytotoxicity indicator), at 2.08 µM; inhibition: at 2 µM, stronger effect = higher value, 0% TNFa-plus-vehicle, 100% no-TNFa wells.
The nature of test [2]: inhibitors of mutant huntingtin aggregation, primary screen, imaging, exon1htt(103Q)mCFP cells, high-content imaging (AID 483;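 active = visual image review flags a hit and inhibition of aggregation exceeds 20%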;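 note: compound exposure lasted 3 days before fixation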;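 for nuclei count: percent of the per-plate median nuclei count of sample wells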). The note with it: exon1htt(103Q)mCFP cell line, aggregate imaging, at 2 µM; inhibition of aggregation: stronger effect = higher value; nuclei count: measured here: cell count, toxicity.
Test [3] can be described thus: inhibitors of E-selectin induction by TNFa, primary screen, imaging, HUVEC, immunofluorescence, MLSMR starter and 10KST1 sets (AID 487;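 active = visually confirmed hit in the image check and inhibition above 20%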;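 for inhibition: signal is fraction of cell area covered by stained E-selectin grains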;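 for nuclei count: 100% = median nuclei count of all wells on the same plate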). The note with it: HUVEC TNFalpha-induced E-selectin immunofluorescence imaging, at 2 µM; inhibition: stronger effect = higher value; nuclei count: measured here: cell number, toxicity.
The target in test [4] is Voltage-gated potassium channel subunit beta-2 (Rattus norvegicus) (UniProt P62483). Description: KvBeta enzyme negative modulators, primary screen, biochemical, NADPH fluorescence (AID 622;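 active = fluorescence slope higher than the sample average by over 3 SD, cut at about -0.22 in these data, passing the limit was not always enough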;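 note: slope of raw intensity against log time taken from 70 to 1610 s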). The note with it: recombinant KvBeta, 4-cyanobenzaldehyde reduction, at 10 µM, stronger effect = higher value.
Voltage-gated potassium channel subunit beta-2 (Rattus norvegicus), sequence (P62483 whole entry, looked up): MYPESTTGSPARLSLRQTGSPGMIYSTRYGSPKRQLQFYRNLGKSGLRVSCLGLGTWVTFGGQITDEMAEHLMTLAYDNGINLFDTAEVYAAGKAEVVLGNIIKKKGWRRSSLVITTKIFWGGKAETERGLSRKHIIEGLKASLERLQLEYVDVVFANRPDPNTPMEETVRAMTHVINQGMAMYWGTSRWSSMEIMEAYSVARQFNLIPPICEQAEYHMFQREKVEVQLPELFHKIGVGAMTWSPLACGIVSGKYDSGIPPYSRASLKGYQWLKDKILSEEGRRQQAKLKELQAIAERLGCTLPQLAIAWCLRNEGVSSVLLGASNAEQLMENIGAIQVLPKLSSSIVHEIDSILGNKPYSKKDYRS
Test [5] shares this target. Description: KvBeta positive modulators, primary screen, biochemical, NADPH fluorescence (AID 623;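 active = NADPH fluorescence slope more negative than the mean of all samples by about 3 SD, 99.7% confidence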;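 note: fluorescence intensity change per second fitted from 20 to 320 s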). The note with it: Recombinant KvBeta, NADPH fluorescence decrease slope, 10 min; at 10 µM; stronger effect = lower value.
Test [6] concerns the target Alpha-2C adrenergic receptor (Homo sapiens) (UniProt P18825). Briefly: modulators of alpha2C/GIRK thallium flux, primary screen, cell-based, HEK293 alpha2C/GIRK1/2 (AID 624;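 active = fluorescence slope after compound addition differing from the mean of all screened samples at 99.7% confidence, in either direction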;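 note: slope of fluorescence ratio to pre-addition baseline per second over 15 to 24 s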). Particulars: thallium flux BTC fluorescence, at 10 µM, actives lie on both sides.
The nature of test [7]: inhibitors of Sendai virus-induced IRF3 signaling, primary screen, TLR/RLR signaling modifier project, cell-based, Sendai virus stimulus, luciferase, 10K MLSCN set (AID 602276).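 Note: firefly luciferase from ISG56 promoter only with Renilla not read in this screen; 0% = Sendai virus plus DMSO and 100% = medium plus DMSO without virus.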 The note with it: HEK293 RL24 IRF3 luciferase reporter, at 10 µM, stronger effect = higher value. A general note: A reporter such as luciferase makes a cellular process visible.
Test [8] in a line: inhibitors of poly I:C-induced TLR3 signaling, primary screen, cell-based, poly I:C stimulus, luciferase, 10K MLSCN set (AID 602277;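 active = inhibition of the reporter signal at or above 50%; inactive = inhibition below 50%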). The note with it: HEK293-TLR3 RL24 IRF3 luciferase reporter, at 10 µM, stronger effect = higher value.

Activity calls are given as the source filed them.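 Rule for the calls, unless noted: active = inhibition at or above 50% at 10 µM; inactive = inhibition below 50%.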

Alpha-2C adrenergic receptor (Homo sapiens), sequence (P18825 whole entry, looked up): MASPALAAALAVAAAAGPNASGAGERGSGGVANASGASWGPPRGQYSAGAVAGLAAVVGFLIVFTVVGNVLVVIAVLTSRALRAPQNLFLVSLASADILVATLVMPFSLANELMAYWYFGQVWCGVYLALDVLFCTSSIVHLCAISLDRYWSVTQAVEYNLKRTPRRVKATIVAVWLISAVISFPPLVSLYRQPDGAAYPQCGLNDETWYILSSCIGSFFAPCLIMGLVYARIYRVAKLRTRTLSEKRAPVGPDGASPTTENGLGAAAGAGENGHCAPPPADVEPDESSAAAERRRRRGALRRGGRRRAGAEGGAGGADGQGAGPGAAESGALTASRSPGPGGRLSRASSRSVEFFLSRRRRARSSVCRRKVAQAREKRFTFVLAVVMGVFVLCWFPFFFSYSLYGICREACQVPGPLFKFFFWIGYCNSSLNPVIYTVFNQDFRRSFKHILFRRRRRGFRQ

For orientation: inhibition means the change of the read-out against control, counted positive when it falls. For `COCCn1c(SCC(=O)Nc2ccc3c(c2)OCCO3)nc2c(c1=O)SC(C)C2` (centres undefined), in test [1], the cell count stood at 715. Besides, the inhibition in test [1] was -4.4% (inactive); in test [3] it was -36.9% (inactive); in test [7], -10.2% (inactive); in test [8], -0.542% (inactive). For the same molecule, the inhibition of aggregation in test [2] was -19.9% (inactive). The nuclei count in test [2] is 106%; in test [3], 116%. The fluorescence slope in test [4] is -0.413 (inactive). Moreover, in test [5], the NADPH fluorescence slope is 3.3e-05 (inactive). For the same molecule, the slope in test [6] is 0.00496 (inactive).

For `Clc1cccc(N2CCN(Cc3nc(-c4ccccc4)no3)CC2)c1`, the cell count in test [1] came to 716. In addition, the inhibition in test [1] is -1.1% (inactive); in test [3], -43.3% (inactive); in test [7], 2.81% (inactive); in test [8], 29.2% (inactive). Also, the inhibition of aggregation in test [2] is 8.5% (inactive). In addition, the figures for the nuclei count in test [2] and in test [3] were 112% and 122%, respectively. In test [4], the fluorescence slope is -0.541 (inactive). Also, the NADPH fluorescence slope in test [5] was -9e-05 (inactive). Besides, in test [6], the slope is 0.00744 (inactive).

Take `CC(O)CN1C(=O)C(CC(=O)Nc2ccc(Cl)cc2)SC1=Nc1ccccc1` (centres undefined): in test [1], the cell count was 671. Besides, the inhibition in test [1] is -3.9% (inactive); in test [3] it was -16.8% (inactive); in test [7], 2.35% (inactive); in test [8], 11.1% (inactive). In test [2], the inhibition of aggregation was -11.8% (inactive). The nuclei count amounted to 119% in test [2] and 116% in test [3]. Further, the fluorescence slope in test [4] was -0.453 (inactive). The NADPH fluorescence slope in test [5] was -0.000376 (inactive). Moreover, in test [6], the slope was 0.00536 (inactive).

`O=C(NCCCN1CCOCC1)c1cc(-c2ccc(O)cc2)on1`: the cell count in test [1] was 614. Further, the inhibition in test [1] is -1.6% (inactive); in test [3], -46.9% (inactive); in test [7], 2.55% (inactive); in test [8], -5.13% (inactive). For the same molecule, the inhibition of aggregation in test [2] was -5.2% (inactive). The nuclei count in test [2] came to 92.4%; in test [3], 114%. In test [4], the fluorescence slope is -0.565 (inactive). Moreover, in test [5], the NADPH fluorescence slope is -3.8e-05 (inactive). The slope in test [6] is 0.00654 (inactive).

With `O=C(O)C1C2C=CC(C3CC23)C1C(=O)NCCc1ccccc1` (centres undefined), in test [1], the cell count was found to be 494. Besides, the inhibition is -7.5% (inactive) in test [1], -50% (inactive) in test [3], -3.61% (inactive) in test [7] and 11.6% (inactive) in test [8]. For the same molecule, the inhibition of aggregation in test [2] was 19.2% (inactive). Also, the values for the nuclei count in test [2] and in test [3] were 54% and 104%, respectively. Moreover, the fluorescence slope in test [4] was -0.467 (inactive). Besides, the NADPH fluorescence slope in test [5] was -3.5e-05 (inactive). Also, in test [6], the slope is 0.00628 (inactive).

Take `CCc1ccc(N2CC(C(=O)OCC(=O)Nc3cc(C)on3)CC2=O)cc1` (centres undefined): the cell count in test [1] worked out at 465. In addition, the inhibition in test [1] is 5.3% (inactive); in test [3], -6.8% (inactive); in test [7] it was 5.09% (inactive); in test [8] it was 20.1% (inactive). In test [2], the inhibition of aggregation was -4.7% (inactive). Further, the nuclei count in test [2] turned out to be 102%; in test [3] it was 92.3%. For the same molecule, in test [4], the fluorescence slope is -0.368 (inactive). Besides, the NADPH fluorescence slope in test [5] was -2.5e-05 (inactive). In addition, the slope in test [6] was 0.00565 (inactive).

On to `COc1ccc(C2=NO[C@@H]3C(=O)N(c4cccc(C)c4C)C(=O)[C@H]23)cc1OC`, for which the cell count in test [1] came to 599. In addition, the inhibition is -12.3% (inactive) in test [1], -41.7% (inactive) in test [3], -20.9% (inactive) in test [7] and -5.53% (inactive) in test [8]. In addition, the inhibition of aggregation in test [2] is 10% (inactive). Moreover, the results for the nuclei count in test [2] and in test [3] were 91.7% and 105%, respectively. For the same molecule, the fluorescence slope in test [4] was -0.588 (inactive). Also, the NADPH fluorescence slope in test [5] is -4.9e-05 (inactive). In addition, the slope in test [6] was 0.00915 (inactive).

On to `O=C(O)c1ccc2c(c1)C(=O)N(c1ccc(Cl)cn1)C2=O`, for which the cell count in test [1] is 675. The inhibition was -4.5% (inactive) in test [1], -72% (inactive) in test [3], 10.9% (inactive) in test [7] and 29.8% (inactive) in test [8]. Further, the inhibition of aggregation in test [2] was 14.8% (inactive). Besides, the nuclei count was 84.8% in test [2] and 131% in test [3]. Moreover, the fluorescence slope in test [4] was -0.55 (inactive). In addition, the NADPH fluorescence slope in test [5] was -2.8e-05 (inactive). Moreover, the slope in test [6] is 0.00724 (inactive).

On to `COCCn1c(C23CC4CC(CC(C4)C2)C3)n[nH]c1=S`, for which the cell count in test [1] came to 866. Further, the inhibition is 3.6% (inactive) in test [1], -91.1% (inactive) in test [3], 14.6% (inactive) in test [7] and 42.9% (inactive) in test [8]. Further, the inhibition of aggregation in test [2] is -13.1% (inactive). The nuclei count in test [2] came to 106%; in test [3], 129%. For the same molecule, the fluorescence slope in test [4] is -0.44 (inactive). Besides, in test [5], the NADPH fluorescence slope is -2.3e-05 (inactive). For the same molecule, the slope in test [6] is 0.00347 (inactive).

On to `COc1ccc(S(=O)(=O)N(CC(=O)N2CCN(c3ccccc3OC)CC2)c2ccccc2)cc1`, for which the cell count in test [1] was determined as 291. Moreover, the inhibition in test [1] is 5.2% (inactive); in test [3], 20% (inactive); in test [7], 8.76% (inactive); in test [8], 13.4% (inactive). Moreover, the inhibition of aggregation in test [2] is -12.6% (inactive). For the same molecule, the figures for the nuclei count in test [2] and in test [3] were 104% and 111%, respectively. Moreover, the fluorescence slope in test [4] was -0.474 (inactive). Besides, the NADPH fluorescence slope in test [5] is -4.9e-05 (inactive). Moreover, in test [6], the slope is 0.00648 (inactive).

For `CC(C)(C)Cc1nc(-c2ccccn2)no1`, the cell count in test [1] is 379. The inhibition is 0.8% (inactive) in test [1], -71.1% (inactive) in test [3], -5.86% (inactive) in test [7] and -18.2% (inactive) in test [8]. In addition, the inhibition of aggregation in test [2] is -13.5% (inactive). For the same molecule, the nuclei count in test [2] came out at 109%; in test [3], 115%. Moreover, the fluorescence slope in test [4] was -0.44 (inactive). Further, in test [5], the NADPH fluorescence slope is -2.3e-05 (inactive). Besides, in test [6], the slope is 0.00439 (inactive).

Turning to `CCCNc1nc2c(c(=O)n(C)c(=O)n2C)n1Cc1cccc(C)c1`, in test [1], the cell count worked out at 697. Moreover, the inhibition in test [1] was -3.6% (inactive); in test [3], -95.3% (inactive); in test [7] it was 3.02% (inactive); in test [8] it was 4.07% (inactive). In test [2], the inhibition of aggregation was 10.2% (inactive). Moreover, the figures for the nuclei count in test [2] and in test [3] were 97.4% and 148%, respectively. Besides, the fluorescence slope in test [4] is -0.567 (inactive). In test [5], the NADPH fluorescence slope is -2.9e-05 (inactive). In addition, in test [6], the slope is 0.00499 (inactive).

In the case of `CCSC1=C(C#N)C(c2ccccc2OC)CC(=O)N1` (centres undefined), in test [1], the cell count came to 631. The inhibition in test [1] was -1.9% (inactive); in test [3], -16.2% (inactive); in test [7], -0.399% (inactive); in test [8], 17.9% (inactive). Also, the inhibition of aggregation in test [2] is -4.5% (inactive). Also, the nuclei count in test [2] was found to be 86.7%; in test [3], 106%. Also, the fluorescence slope in test [4] is -0.436 (inactive). The NADPH fluorescence slope in test [5] is 1.7e-05 (inactive). In addition, the slope in test [6] is 0.00579 (inactive).

With `COc1cccc2cc(C(=O)OC3CCN(C)CC3)c(=O)oc12`, the cell count in test [1] amounted to 532. For the same molecule, the inhibition is -6.1% (inactive) in test [1], -56% (inactive) in test [3], 6.92% (inactive) in test [7] and 31.8% (inactive) in test [8]. The inhibition of aggregation in test [2] is 38.8% (inactive). In addition, the nuclei count in test [2] came to 77.9%; in test [3], 110%. In addition, the fluorescence slope in test [4] was -0.605 (inactive). For the same molecule, the NADPH fluorescence slope in test [5] was -2.6e-06 (inactive). In test [6], the slope is 0.00643 (inactive).

Source of the values: PubChem BioAssay.
